Data: PubChem BioAssay AID1159580 (chemical genetic matrix, 2015)
The whole screen tested about 5,500 compounds, of which about 2,000 (36%) were called active. About 18% were inconclusive and are not listed. Rule as the data show it: active = normalized growth mostly below about 0.91 (no sharp cut-off); inconclusive = no clear call, values can overlap the other calls; inactive = mostly above about 0.92. This is one part of the list.

Test: chemical genetic growth profiling, strain panel (AID 1159580);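 also: tested at 20 µM; growth read once vehicle control cultures reached saturation at 30 °C; 1 = growth at the plate median or of vehicle wells; lower values mean less growth of the strain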
Conditions: S. cerevisiae deletion strains, growth OD

Measured: normalized growth

CN1CCC(=C2c3ccccc3C=Cc3ccccc32)CC1
inactive: locus YAL013W, strain DEP1, active compounds read low 0.966 | locus YAL040C, strain CLN3, active compounds read low 0.99 | locus YCL061C, strain MRC1 (second series), active compounds read low 0.99 | locus YDR150W, strain NUM1, active compounds read low 1 | locus YDR363W, strain ESC2, active compounds read low 1 | locus YER002W, strain NOP16, active compounds read low 0.995 | locus YGR078C, strain PAC10, active compounds read low 1 | locus YGR229C, strain SMI1, active compounds read low 0.959 | locus YHR030C, strain SLT2, active compounds read low 0.965 | locus YHR079C, strain IRE1, active compounds read low 0.967 | locus YJL095W, strain BCK1, active compounds read low 0.968 | locus YJR066W, strain TOR1, active compounds read low 0.942 | locus YLR113W, strain HOG1, active compounds read low 0.942 | locus YMR307W, strain GAS1, active compounds read low 1.01 | locus YNL175C, strain NOP13, active compounds read low 0.986 | locus YNL183C, strain NPR1, active compounds read low 0.914 | locus YNL197C, strain WHI3, active compounds read low 1.01 | locus YNL224C, strain SQS1, active compounds read low 0.995 | locus YNL322C, strain KRE1, active compounds read low 0.993 | locus YOR083W, strain WHI5 (second series), active compounds read low 1.01 | locus YOR231W, strain MKK1, active compounds read low 0.965 | locus YPL055C, strain LGE1, active compounds read low 0.973 | locus YPL256C, strain CLN2, active compounds read low 0.932
